The supplement of paper PMC9433436
± gives the standard deviation of the averaged measurements. The full ranking holds about 4,100 sequences; the median of “relative kcat/Km (krel) vs genomic leader AAAGAU” is about 1.7, and the highest 2% start at about 6.5. This excerpt belongs to a sample that is enriched for the highest values.

Target: T1, E. coli RNase P holoenzyme (M1 P RNA + rnpA protein) (UniProt P0A7Y8)
T1 sequence: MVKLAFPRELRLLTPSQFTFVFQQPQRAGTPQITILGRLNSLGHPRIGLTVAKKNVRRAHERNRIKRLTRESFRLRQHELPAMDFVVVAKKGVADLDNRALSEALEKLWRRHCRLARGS
Experiment: relative kcat/Km (krel) vs genomic leader AAAGAU (relative (reference leader = 1)); higher = faster RNase P cleavage
Experimental: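 HTS-Kin: a pool of ptRNA-Met (21C construct) with all 4096 combinations of 5' leader nucleotides N(-6) to N(-1) was processed in vitro by E. coli RNase P (P RNA + rnpA/C5 protein) under multiple-turnover conditions at 37 C, pH 8, 17.5 mM MgCl2. Residual substrate was Illumina-sequenced at several fractions reacted, and relative kcat/Km (krel) was computed by internal competition kinetics, calibrated to the genomic leader (AAAGAU = 1). The listed hexamer is the varied N(-6)..N(-1) leader (DNA letters), and it sits between a fixed 5' stem-loop flank (GCAUGCACGAAAGUGCGUGCUAUGAA) and the mature tRNA-Met starting GGCUACGUAGCUCAGUUGG. Two technical replicates are averaged.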

[1] = fraction of substrate reacted: ~9-10% (9.79% repeat 1, 9.1% repeat 2)
[2] = fraction of substrate reacted: ~13-16% (15.68% repeat 1, 13.17% repeat 2)
[3] = fraction of substrate reacted: ~26-29% (28.66% repeat 1, 26.4% repeat 2)

GCCGAA was tested, and the “relative kcat/Km” value [1] was 3.56 ± 1.2, the “relative kcat/Km” value [2] was 4.16 ± 0.78 and the “relative kcat/Km” value [3] was 6.35 ± 2.4.

In the case of AGGGGG, the “relative kcat/Km” value [3] is reported as 1.11 ± 1.

In the case of CCCTAA, the “relative kcat/Km” value [1] is reported as 3.68 ± 0.17, the “relative kcat/Km” value [2] is reported as 4.41 ± 1.4 and the “relative kcat/Km” value [3] is reported as 6.7 ± 3.1.

TAATCG was tested, and the “relative kcat/Km” value [2] was 0.624 ± 0.13 and the “relative kcat/Km” value [3] was 1.73 ± 0.43.

In the case of CTCTCC, the “relative kcat/Km” value [1] is reported as 3.04 ± 0.91, the “relative kcat/Km” value [2] is reported as 4.91 ± 0.6 and the “relative kcat/Km” value [3] is reported as 6.17 ± 2.2.

In the case of GGCGGC, the “relative kcat/Km” value [3] is reported as 0.914 ± 0.47.

In the case of CCACAC, the “relative kcat/Km” value [1] is reported as 1.98 ± 0.78, the “relative kcat/Km” value [2] is reported as 2.63 ± 0.9 and the “relative kcat/Km” value [3] is reported as 3.97 ± 1.5.

In the case of GACTAG, the “relative kcat/Km” value [1] is reported as 1.77 ± 1.4, the “relative kcat/Km” value [2] is reported as 2.58 ± 0.6 and the “relative kcat/Km” value [3] is reported as 4.67 ± 1.3.

For TTCTTG, the “relative kcat/Km” value [1] was 1.95 ± 1.7, the “relative kcat/Km” value [2] was 1.96 ± 0.17 and the “relative kcat/Km” value [3] was 4 ± 1.1.

For TCGGAA, the “relative kcat/Km” value [1] was 1.2 ± 1.2, the “relative kcat/Km” value [2] was 1.23 ± 0.93 and the “relative kcat/Km” value [3] was 1.33 ± 0.09.

With TCGGTG the “relative kcat/Km” value [1] was 0.643 ± 0.43 and the “relative kcat/Km” value [3] was 0.367 ± 0.27.

AAATTC was tested, and the “relative kcat/Km” value [1] was 2.35 ± 1.4, the “relative kcat/Km” value [2] was 1.98 ± 0.19 and the “relative kcat/Km” value [3] was 2.34 ± 0.6.

For CGCTGA, the “relative kcat/Km” value [1] was 1.89 ± 0.05, the “relative kcat/Km” value [2] was 2.02 ± 1 and the “relative kcat/Km” value [3] was 3.55 ± 0.89.

For TTGCAG, the “relative kcat/Km” value [3] was 1.37 ± 0.19.

For CGCCAT, the “relative kcat/Km” value [1] was 3 ± 0.35, the “relative kcat/Km” value [2] was 4.6 ± 1.3 and the “relative kcat/Km” value [3] was 6.07 ± 2.5.

TTTTGA was tested, and the “relative kcat/Km” value [1] was 3.16 ± 0.88, the “relative kcat/Km” value [2] was 4.56 ± 1.3 and the “relative kcat/Km” value [3] was 6.55 ± 2.4.

For GTTAAG, the “relative kcat/Km” value [2] was 1.6 ± 0.16 and the “relative kcat/Km” value [3] was 2.65 ± 0.77.

GTGTCA was tested, and the “relative kcat/Km” value [1] was 1.15 ± 0.97, the “relative kcat/Km” value [2] was 0.779 ± 0.57 and the “relative kcat/Km” value [3] was 1.49 ± 0.16.

In the case of TGGAGG, the “relative kcat/Km” value [3] is reported as 0.887 ± 0.34.

In the case of TTCCCC, the “relative kcat/Km” value [1] is reported as 3.49 ± 1.7, the “relative kcat/Km” value [2] is reported as 4.17 ± 0.71 and the “relative kcat/Km” value [3] is reported as 5.59 ± 1.9.

In the case of AGAGAT, the “relative kcat/Km” value [1] is reported as 0.682 ± 0.45, the “relative kcat/Km” value [2] is reported as 1.15 ± 0.6 and the “relative kcat/Km” value [3] is reported as 1.75 ± 0.4.

For GACCAT, the “relative kcat/Km” value [1] was 3.62 ± 2.1, the “relative kcat/Km” value [2] was 3.91 ± 0.13 and the “relative kcat/Km” value [3] was 5.96 ± 1.9.

With CGGACG the “relative kcat/Km” value [1] was 1.05 ± 1.1 and the “relative kcat/Km” value [3] was 0.906 ± 0.41.

With CATTAC the “relative kcat/Km” value [1] was 4.77 ± 1.5, the “relative kcat/Km” value [2] was 5.16 ± 0.98 and the “relative kcat/Km” value [3] was 7.24 ± 2.8.

With TACAAT the “relative kcat/Km” value [1] was 2.84 ± 0.75, the “relative kcat/Km” value [2] was 4.74 ± 0.94 and the “relative kcat/Km” value [3] was 7.14 ± 3.4.

With CCCACT the “relative kcat/Km” value [1] was 1.87 ± 1.1, the “relative kcat/Km” value [2] was 1.27 ± 0.14 and the “relative kcat/Km” value [3] was 2.79 ± 0.067.

For GGGCAT, the “relative kcat/Km” value [1] was 1.03 ± 0.31, the “relative kcat/Km” value [2] was 1.51 ± 0.12 and the “relative kcat/Km” value [3] was 2.18 ± 0.97.

In the case of GACGCC, the “relative kcat/Km” value [1] is reported as 3.241 ± 0.028, the “relative kcat/Km” value [2] is reported as 4.62 ± 1.3 and the “relative kcat/Km” value [3] is reported as 6.69 ± 2.6.

GAATAT was tested, and the “relative kcat/Km” value [1] was 2.99 ± 0.33, the “relative kcat/Km” value [2] was 4.3 ± 0.79 and the “relative kcat/Km” value [3] was 6.29 ± 3.4.

With GGAAAC the “relative kcat/Km” value [1] was 1.99 ± 1.4, the “relative kcat/Km” value [2] was 1.61 ± 1.1 and the “relative kcat/Km” value [3] was 2.23 ± 0.17.

For ATCCGG, the “relative kcat/Km” value [2] was 0.394 ± 0.063 and the “relative kcat/Km” value [3] was 0.881 ± 0.16.

With AGACGT the “relative kcat/Km” value [3] was 1.98 ± 1.9.

For TATTGA, the “relative kcat/Km” value [1] was 3.87 ± 0.33, the “relative kcat/Km” value [2] was 4.42 ± 1.1 and the “relative kcat/Km” value [3] was 6.93 ± 3.1.

With TGCGAA the “relative kcat/Km” value [1] was 1.78 ± 0.26, the “relative kcat/Km” value [2] was 1.82 ± 0.69 and the “relative kcat/Km” value [3] was 2.43 ± 0.68.

For ACAGCG, the “relative kcat/Km” value [3] was 1.17 ± 0.16.

ACCGTA was tested, and the “relative kcat/Km” value [1] was 2.19 ± 0.39, the “relative kcat/Km” value [2] was 2.54 ± 0.21 and the “relative kcat/Km” value [3] was 4.07 ± 1.4.

ACATCT was tested, and the “relative kcat/Km” value [1] was 2.62 ± 1.1, the “relative kcat/Km” value [2] was 3.25 ± 0.78 and the “relative kcat/Km” value [3] was 4.12 ± 1.9.

For TACGCG, the “relative kcat/Km” value [1] was 1.87 ± 1.1, the “relative kcat/Km” value [2] was 1.66 ± 0.44 and the “relative kcat/Km” value [3] was 3.13 ± 0.89.

TACTCC was tested, and the “relative kcat/Km” value [1] was 3.23 ± 0.81, the “relative kcat/Km” value [2] was 5.06 ± 1 and the “relative kcat/Km” value [3] was 6.63 ± 2.8.

In the case of TTTCTC, the “relative kcat/Km” value [1] is reported as 2.12 ± 0.99, the “relative kcat/Km” value [2] is reported as 2.29 ± 0.41 and the “relative kcat/Km” value [3] is reported as 2.91 ± 0.93.

CTTTAA was tested, and the “relative kcat/Km” value [1] was 3.07 ± 1.6, the “relative kcat/Km” value [2] was 3.8 ± 0.23 and the “relative kcat/Km” value [3] was 5.72 ± 2.

With ACCGGC the “relative kcat/Km” value [1] was 1.08 ± 0.83.

With TCTCAT the “relative kcat/Km” value [1] was 3.52 ± 0.79, the “relative kcat/Km” value [2] was 4.87 ± 1.2 and the “relative kcat/Km” value [3] was 6.39 ± 2.9.

In the case of GACCTC, the “relative kcat/Km” value [1] is reported as 2.41 ± 0.81, the “relative kcat/Km” value [2] is reported as 2.49 ± 0.041 and the “relative kcat/Km” value [3] is reported as 3.63 ± 0.74.

In the case of GATTAG, the “relative kcat/Km” value [1] is reported as 2.16 ± 2.1, the “relative kcat/Km” value [2] is reported as 2.42 ± 0.093 and the “relative kcat/Km” value [3] is reported as 3.68 ± 1.1.

For GGATTA, the “relative kcat/Km” value [1] was 1.24 ± 0.14, the “relative kcat/Km” value [2] was 0.993 ± 0.47 and the “relative kcat/Km” value [3] was 1.52 ± 0.41.

With GTTCAA the “relative kcat/Km” value [1] was 2.59 ± 1.7, the “relative kcat/Km” value [2] was 3.08 ± 0.83 and the “relative kcat/Km” value [3] was 4.21 ± 1.5.

ACCGAC was tested, and the “relative kcat/Km” value [1] was 2.3 ± 2.1, the “relative kcat/Km” value [2] was 3.17 ± 0.29 and the “relative kcat/Km” value [3] was 4.58 ± 1.

For AGTTAT, the “relative kcat/Km” value [1] was 2.78 ± 0.19, the “relative kcat/Km” value [2] was 4.36 ± 0.82 and the “relative kcat/Km” value [3] was 7 ± 3.2.

For GTGCAC, the “relative kcat/Km” value [1] was 1.19 ± 0.29, the “relative kcat/Km” value [2] was 1.29 ± 0.18 and the “relative kcat/Km” value [3] was 1.98 ± 0.6.

CCCAAT was tested, and the “relative kcat/Km” value [1] was 2.73 ± 0.86, the “relative kcat/Km” value [2] was 3.48 ± 0.28 and the “relative kcat/Km” value [3] was 5.27 ± 1.6.
